In the library only some 1.8% were active in any assay of this set; here they are far more common.
A3A deaminase – human APOBEC3A DNA deaminase inhibition. 330,000 compounds, 0.41% hits. AID 493011. P31941. recombinant A3A, FAM/TAMRA ssDNA deamination fluorescence. inhibition, % at 20 µM;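 active = at least 40% inhibition at 20 µM here, with at most 30% in a related deaminase screen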
Target sequence (P31941 whole entry, looked up): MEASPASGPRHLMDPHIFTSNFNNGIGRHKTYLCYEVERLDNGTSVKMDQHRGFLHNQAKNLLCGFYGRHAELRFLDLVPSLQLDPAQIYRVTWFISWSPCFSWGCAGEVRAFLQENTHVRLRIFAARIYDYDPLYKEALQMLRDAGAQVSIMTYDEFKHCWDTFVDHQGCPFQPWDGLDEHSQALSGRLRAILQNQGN
VLA-4 inh – inhibition in a human VLA-4 binding assay. P13612. VLA-4 expressing cells, ligand binding flow cytometry. inhibition, % (about 7 µM as worked out from the volumes in the protocol). 330,000 compounds, 0.2% hits. AID 2557; in the data active = inhibition above about 50%
NRP1-CendR mod – modulators of CendR peptide binding to human neuropilin-1; O14786; FAM-RPARPAR peptide binding to NRP-1, fluorescence polarization; AID 602438; inhibition, % at 25 µM; 360,000 compounds, 0.85% hits;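 active = inhibition or corrected inhibition above about 18%, plus a signal ratio from 0.5 to 1.5, limit read from the data, passing the limit was not always enough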
A3G deaminase – APOBEC3G (human) deaminase inhibition; Q9HC16; recombinant A3G, ssDNA deamination FAM/TAMRA fluorescence; inhibition, % at 20 µM; 330,000 compounds, 0.28% hits; AID 493012;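 active = inhibition of at least 40% at 20 µM, with no more than 30% in the related APOBEC3A deaminase screen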
Target sequence (Q9HC16 whole entry, looked up): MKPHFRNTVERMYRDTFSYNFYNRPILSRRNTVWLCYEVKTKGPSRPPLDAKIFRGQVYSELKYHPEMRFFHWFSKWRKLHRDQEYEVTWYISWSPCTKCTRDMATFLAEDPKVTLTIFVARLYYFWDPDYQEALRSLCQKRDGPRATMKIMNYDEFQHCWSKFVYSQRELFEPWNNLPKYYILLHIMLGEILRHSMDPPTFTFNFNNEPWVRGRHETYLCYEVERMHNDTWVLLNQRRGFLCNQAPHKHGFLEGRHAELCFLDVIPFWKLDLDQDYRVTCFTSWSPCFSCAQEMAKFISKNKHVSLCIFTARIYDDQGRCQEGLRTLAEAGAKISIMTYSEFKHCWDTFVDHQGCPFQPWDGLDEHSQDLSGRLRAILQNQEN
beta cell repl – induces beta-cell replication in MIN6 cells. MIN6 cells proliferation, ATPlite luminescence, 48 h; cells starved in 0.2% serum; 100% = growth in 10% serum. 330,000 compounds, 0.29% hits. proliferation, % at 10 µM. AID 2380;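 active = compounds whose signal lies at least 3.5 SD above the mean of all wells on their plate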
Large screens that a line does not name were inactive.

Cc1ccc(C(=O)COC(=O)COc2ccccc2[N+](=O)[O-])s1	none
O=C1c2cccnc2C(=O)N1CO	none
Cc1ccc(NC(=O)COC(=O)c2cccnc2Cl)cc1S(=O)(=O)N1CCOCC1	none
O=S(=O)(O)c1cc(O)c2cc(Nc3ccccc3)ccc2c1	NRP1-CendR mod 41.9 (no result: A3A deaminase, VLA-4 inh, A3G deaminase, beta cell repl)
COc1ccc(Cl)cc1NC(=O)CCc1nc(-c2ccccc2F)no1	NRP1-CendR mod 46
CC(=O)C1=C(NC(=O)c2ccccc2F)C[C@@H]2[C@H]1C2(C)C	NRP1-CendR mod 17
CCNS(=O)(=O)c1ccc(NC(=O)Cc2ccc(F)cc2)cc1	none
O=C(NC1CCN(Cc2ccccc2)CC1)c1cccc(OC(F)F)c1	none
COc1ccccc1/C=N/NC(=O)CN(C1=NS(=O)(=O)c2ccccc21)c1ccccc1	NRP1-CendR mod 26
S=C(Nc1cccc2ccccc12)NN1CCOCC1	NRP1-CendR mod 25.3
N#CCC(=O)Nc1ccc(C(=O)NCc2cccc(Cl)c2)cc1	none
COc1ccc(CC(=O)NCC(C)(C)N2CCOCC2)cc1	none
Cc1cccc(NC(=O)CNC(=O)CSc2ncccn2)c1C	none
Cc1ccc(SC[C@H](c2ccccc2)N2CCN(CC(C)C)CCC2=O)cc1	NRP1-CendR mod 32.7 (no result: VLA-4 inh)
Cc1ccccc1NP(=O)(c1ccccc1)c1nc2ccccc2s1 (centres undefined)	none
COc1ccc(C(=O)NC2CCN(C(=S)Nc3ccccc3C)CC2)cc1	NRP1-CendR mod 19
Cc1ccc2oc(=O)c(/C=C(\O)c3ccccc3)nc2c1	NRP1-CendR mod 42
CCN(CC)S(=O)(=O)c1ccc(-c2nnc(SCC(=O)N3c4ccccc4CC3C)n2CC)cc1 (centres undefined)	NRP1-CendR mod 26
COc1ccc(OC)c(-c2nnc(NC(=O)C(C)Sc3nncn3C)s2)c1 (centres undefined)	none
O=C(Nc1ccc(Cl)cc1)Nc1nnc(-c2ccncc2)s1	none (no result: A3A deaminase, A3G deaminase, beta cell repl)
COC(C/C=C\[C@H](O)COCc1ccccc1)OC	NRP1-CendR mod 25 (no result: VLA-4 inh)
CN(C)CCCOC(=O)c1cc2ccccc2o1	NRP1-CendR mod 24
CCCc1nnc(NC(=O)c2cc3ccccc3o2)s1	none
COc1ccc(N(CC(=O)N2CCN(c3ccccc3F)CC2)S(=O)(=O)c2ccc(C)cc2)cc1	none
CCOc1ccc(C2NC(=O)NC(c3ccccc3)=C2C(C)=O)cc1OC (centres undefined)	none
Cc1ccc(NC(=O)C(C)N2C(=O)C3C4CC(C(Br)C4Br)C3C2=O)cc1 (centres undefined)	NRP1-CendR mod 32
CCn1cc(/C=C/c2cc[n+](C)cc2)c2ccccc21	none (no result: A3A deaminase, A3G deaminase, beta cell repl)
COc1ccc([C@H]2Cc3cccc(O)c3C(=O)O2)cc1O	NRP1-CendR mod 31
Fc1ccc(Nc2nnc(-c3ccncc3)s2)cc1Cl	NRP1-CendR mod 35 (no result: A3A deaminase, VLA-4 inh, A3G deaminase, beta cell repl)
CCn1c(SC(C)C(=O)Nc2nccs2)nnc1-c1ccncc1 (centres undefined)	NRP1-CendR mod 24
CC(OC(=O)c1cccnc1Cl)C(=O)Nc1ccc2c(c1)OCO2 (centres undefined)	none
COc1ccc2c(=O)c(-c3ccc(C)cc3)c(-c3ccccc3)oc2c1	none (no result: VLA-4 inh, beta cell repl)
COC(=O)c1cccnc1-n1c(=O)c2cccnc2n(Cc2ccc(Cl)cc2)c1=O	none
CN(C)c1ccc(/C=N/NC(=O)c2nonc2N)cc1[N+](=O)[O-]	NRP1-CendR mod 25
O=C(CC[C@H]1O[C@@H](n2ccc(=O)[nH]c2=O)[C@H](O)[C@@H]1O)N[C@H](Cc1ccccc1)C(=O)NCc1ccccc1	none (no result: A3A deaminase, VLA-4 inh, A3G deaminase, beta cell repl)
CSc1ccc(CN(C)C(=O)CNC(=O)c2ccc3c(c2)OCO3)cc1	none
CSCC(C)N1CCC(n2nccc2NC(=O)CCOc2ccccc2)CC1 (centres undefined)	NRP1-CendR mod 22
CC(C)(C)OC(=O)NCCCCCNC(=O)c1[nH]cnc1C(=O)N[C@@H](CCCCNC(=O)OC(C)(C)C)C(=O)OC(C)(C)C	none
COC(=O)[C@H](C)N(Cc1ccc(Cl)c(Cl)c1)S(=O)(=O)CCNC1CCCC1	none (no result: VLA-4 inh, beta cell repl)
CCOc1cc(C2NC(=O)NC(c3ccccc3)=C2C(C)=O)ccc1OCC(N)=O (centres undefined)	NRP1-CendR mod 47
COc1ccc(N2CCN(Cc3nnnn3C3CCCCC3)CC2)cc1	NRP1-CendR mod 23
CC(C)(C)c1cc[n+](-c2[nH]c(=O)sc2/C=N/NC(=O)c2ccccc2[O-])cc1	NRP1-CendR mod 27.2
CCCc1nnc(NC(=O)c2cc3ccccc3oc2=O)s1	NRP1-CendR mod 26
COc1ccc(-n2nnnc2SC(C)C(=O)NC2CCCC2)cc1 (centres undefined)	NRP1-CendR mod 20
CCOC(=O)C(NC(C)=O)C(=O)Nc1ccc(C(C)(C)C)cc1 (centres undefined)	none
O=C(CCNC(=O)c1ccco1)Nc1ccc(OC(F)F)cc1	none
Cc1ccc2oc(=O)c(/C=C(\O)c3cccs3)nc2c1	none
CS(=O)(=O)Nc1ccc(C(=O)Nc2ccccc2Cl)cc1	none
Cc1nnc(SCC(=O)Nc2ccc3c(c2)OCCO3)n1N	none
O=C1C=C(c2ccc(F)c(Cl)c2)C[C@@H](c2ccc(F)cc2)C1	NRP1-CendR mod 24
CCN(CC)CCNC(=O)CCc1c(C)nc2c(c(C)nn2-c2ccc(C)cc2)c1C	none
COc1ccc(-c2csc(NC(CO)c3nc4ccccc4n3CCOCCO)n2)cc1 (centres undefined)	none
CC1CCN(C(=O)c2[nH]cnc2C(=O)NC2CCN(C(=O)OC(C)(C)C)CC2)CC1	NRP1-CendR mod 29
Cc1ccccc1/C=C/c1nc2ccccc2c(=O)n1Cc1ccccc1	none
CCNC(=O)C1(C)CCCN1C(=O)c1ccc(C#N)cc1 (centres undefined)	none (no result: A3A deaminase, VLA-4 inh, A3G deaminase, beta cell repl)
O=C(O)c1cc([N+](=O)[O-])ccc1Oc1ccccc1	NRP1-CendR mod 26 (no result: A3A deaminase, VLA-4 inh, A3G deaminase, beta cell repl)
O=C(CSc1ccc(-c2ccco2)nn1)Nc1ccccc1F	none
O=C(COc1ccc(S(=O)(=O)N2CCCC2)cc1)Nc1ccc2c(c1)OCCO2	NRP1-CendR mod 36
CCCCN(C(=O)c1cccs1)C1CCS(=O)(=O)C1 (centres undefined)	none
COC(=O)CCCC1=CC2=C(c3ccccc3)C(=O)C(C)(OC(=O)C3CCCC3)C(=O)C2=CN1CC1CC1 (centres undefined)	none
O=C(NC1CCCc2ccccc21)c1c(F)cccc1Cl (centres undefined)	none
CC(C)CC(=O)N1CCN(CC2CC=CCC2)CC1 (centres undefined)	none
CCOC(=O)C1(Cc2ccc(Cl)cc2)CCN(Cc2ccon2)CC1	none
Cc1ccccc1/C=C/c1nc2ccccc2c(=O)n1CCc1ccccc1	NRP1-CendR mod 40 (no result: A3A deaminase, A3G deaminase, beta cell repl)
O=C(Cn1c(C(=O)OCCO)cc2ccccc21)c1ccccc1	none
CCCCC(O)(CCCC)C(=O)NN(C(=O)OC)c1ccccc1	NRP1-CendR mod 31

Bioassay records from PubChem.
